The panel holds about 83,000 compounds, 20% with a hit somewhere; the sample as a whole holds those more often.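 For each line, cells grew in 96-well plates with the test compound present at a single concentration for 48 hours.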 Unmarked numbers belong to inactive results. Active and inactive are the calls of the source. How the source made its calls: active means growth percent below 10; inactive means the rest.
Legend:
Assay in all cases: NCI-60 one-dose screen, 48 h (100 = growth as untreated, 0 = no growth, -100 = all killed)
Conditions in all cases: 10 µM
SR leukemia = tested on: SR leukemia
RPMI-8226 leukemia = tested on: RPMI-8226 leukemia
OVCAR-8 ovarian = tested on: OVCAR-8 ovarian
OVCAR-5 ovarian = tested on: OVCAR-5 ovarian
OVCAR-4 ovarian = tested on: OVCAR-4 ovarian
SK-OV-3 ovarian = tested on: SK-OV-3 ovarian
IGROV1 ovarian = tested on: IGROV1 ovarian
OVCAR-3 ovarian = tested on: OVCAR-3 ovarian
HS 578T breast = tested on: HS 578T breast
NCI/ADR-RES ovarian = tested on: NCI/ADR-RES ovarian
T-47D breast = tested on: T-47D breast
BT-549 breast = tested on: BT-549 breast
MDA-MB-435 melanoma = tested on: MDA-MB-435 melanoma
SW-620 colon = tested on: SW-620 colon
MCF7 breast = tested on: MCF7 breast
HCT-116 colon = tested on: HCT-116 colon
HCC-2998 colon = tested on: HCC-2998 colon
KM12 colon = tested on: KM12 colon

Structure (SMILES)	growth (SR leukemia)	growth (RPMI-8226 leukemia)	growth (OVCAR-8 ovarian)	growth (OVCAR-5 ovarian)	growth (OVCAR-4 ovarian)	growth (SK-OV-3 ovarian)	growth (IGROV1 ovarian)	growth (OVCAR-3 ovarian)	growth (HS 578T breast)	growth (NCI/ADR-RES ovarian)	growth (T-47D breast)	growth (BT-549 breast)	growth (MDA-MB-435 melanoma)	growth (SW-620 colon)	growth (MCF7 breast)	growth (HCT-116 colon)	growth (HCC-2998 colon)	growth (KM12 colon)
O=C(Nc1cccc([N+](=O)[O-])c1)NN1CCCCCC1	108%	60.5%	99.2%	105%	98.1%	114%	109%	87.4%	97.2%	91.4%	81.7%	107%	102%	95.9%	100%	94.3%	94.8%	98.7%
CCc1nn2c(-c3ccccc3)c(-c3cc(OC)c(OC)c(OC)c3)nc2s1	59.4%	60.2%	88.1%	98.5%	68.5%	102%	87.3%	92%	69.8%	77.1%	72.5%	111%	95.5%	83.5%	60.6%	80.8%	91.6%	94.7%
C=CCOc1ccc2c(c1)CC[C@@H]1[C@@H]2CC[C@]2(C)C(=O)/C(=N/O)C[C@@H]12	7.72% (active)	20.2%	70.5%	44.7%	8.34% (active)	81.8%	0.671% (active)	75.6%	35.4%	57.6%	22.7%	28.6%	61.6%	42.5%	44.2%	12.2%	27%	61.6%
N=C(N)c1ccc(-c2ccc(-c3cccs3)s2)nc1	-9.12% (active)	-24.2% (active)	55.7%	62.5%	34.7%	63.4%	70.4%	38.6%	80.1%	84.8%	43%	91%	44.5%	22.4%	17.8%	18.5%	-52.7% (active)	–
CC1(C)Cc2c(cn(Cc3ccccc3)c2-c2ccccc2)-c2oncc21	86.8%	74.8%	101%	111%	98.5%	96.4%	121%	110%	103%	92.5%	75.7%	108%	92.8%	95.7%	105%	88.2%	104%	105%
Cc1ccc(C(=O)O)c(N)c1C	98.4%	98.7%	100%	106%	99.3%	93.5%	91%	104%	106%	106%	94.5%	94.3%	105%	104%	92.6%	92%	106%	95%
Cc1ccc([P+](Cc2ccc([N+](=O)[O-])cc2)(c2ccc(C)cc2)c2ccc(C)cc2)cc1	3.65% (active)	-25.3% (active)	40.3%	72.9%	31.1%	74.7%	11.9%	25.7%	86.9%	100%	7.03% (active)	17.2%	6.06% (active)	45.2%	29.7%	22%	31.3%	16%
CC(=O)Nc1ccc2c(c1)C(N1CC3CCC(CC3)C1)c1ccccc1-2 (centres undefined)	0.162% (active)	52.5%	88.3%	95.8%	65.9%	91.4%	92.9%	100%	83.2%	88.6%	66.6%	126%	99.4%	83.8%	96.7%	71.9%	99.5%	80.7%
COc1ccc(-c2nnc(N3CCN(C(=O)CN4CCN(c5ccc(Cl)cc5)CC4)CC3)nc2-c2ccc(OC)cc2)cc1	54.2%	-44.9% (active)	66.1%	114%	61.5%	102%	62.7%	73.1%	72.2%	81.8%	38.2%	59%	68%	69.3%	37.1%	34.1%	75.2%	50.5%
CCCCCC(=O)N1c2ccccc2NC2=C(C(=O)CC(c3ccc(OC)c(OC)c3)C2)C1c1ccc(C(F)(F)F)cc1 (centres undefined)	51.8%	21.6%	47.1%	103%	41.8%	83.6%	63%	33.1%	78.7%	58.7%	36.9%	75.9%	62.4%	68.8%	50.2%	39.3%	81.2%	–
C#Cc1ccc(-n2c(/C=C/c3cc(OC)c(OC)c(OC)c3)nc3ncccc3c2=O)cc1	11.2%	40.9%	75.1%	120%	63.4%	65.9%	56.3%	4.62% (active)	75.4%	54.6%	58.9%	59.7%	-9.47% (active)	49.1%	25%	54.2%	91%	–
Cc1nc2sccn2c1-c1csc(Nc2cccc(Cl)c2C)n1	17.7%	45%	65.6%	77.9%	45.7%	79.1%	62%	64.3%	53.1%	41.6%	36.2%	43.9%	7.55% (active)	49.1%	38.1%	46.1%	69%	50.8%
Cc1ccc(NS(=O)(=O)c2ccccc2)c(NS(=O)(=O)c2ccccc2)c1	117%	93.4%	105%	104%	97%	102%	107%	98%	91.1%	94.7%	101%	104%	106%	95.1%	104%	93.7%	106%	103%
COc1ccc(-c2nc(NC(=O)CS(=O)(=O)c3ccc(F)cc3)sc2C)cc1	32.5%	-0.965% (active)	74%	95.4%	69.8%	73.6%	54.5%	56%	79.5%	50.6%	33.2%	66.3%	75%	50.9%	57.9%	44.7%	47.4%	–
COc1ccc(-c2[nH]ncc2-c2cc(OC)c(OC)c(OC)c2)cc1	0.125% (active)	0.214% (active)	9.19% (active)	20.7%	26.8%	-0.205% (active)	28.8%	-17.5% (active)	16.1%	14.5%	58.1%	-6.65% (active)	-48% (active)	23.6%	6.61% (active)	2.61% (active)	-3.98% (active)	-8.7% (active)
COc1ccc(Cn2cc3c(c2-c2cc(OC)c(OC)c(OC)c2)CCc2cnoc2-3)cc1[N+](=O)[O-]	22%	27.9%	48.7%	58.6%	47%	-12.7% (active)	9.29% (active)	-23.6% (active)	3.07% (active)	5.02% (active)	40%	51.9%	-53.9% (active)	26.6%	26.6%	19.4%	18%	24.7%
COc1ccc2c(=O)cc(C(Cl)(Cl)Cl)oc2c1	-25.6% (active)	-27.2% (active)	-1.14% (active)	16.6%	-12.9% (active)	9.34% (active)	-7.04% (active)	-19.7% (active)	-13.9% (active)	10.3%	4.96% (active)	-11.9% (active)	-81% (active)	-2.53% (active)	-9.4% (active)	4.23% (active)	-30% (active)	–
COc1cccc(C(=O)NNc2nc(N3CCOCC3)nc(N3CCN(C(c4ccccc4)c4ccccc4)CC3)n2)c1	65.6%	71.2%	82.5%	94.1%	73.4%	73.7%	67.4%	74.6%	80.1%	84.3%	59.2%	87.9%	96.8%	96.5%	79.8%	85.4%	100%	77.7%

Reference: PubChem BioAssay (NCI)
